According to PubChem BioAssay (NCATS):
“And” between values parts separate entries of the source, which are not always exact repeats. Identical values can stand only once. Records with an inconclusive call do not appear. A call without a number means that no potency is given here. A number with no mark means an inactive call. The source made the active and inactive calls. The call rests on the fitted dose curve; in most records, active means well fitted curve in the direction sought with a large enough effect; inconclusive means small, poorly fitted or top-dose-only effect, or another doubt; inactive means no such curve, though single readings can be large; an effect the other way counts as inactive or inconclusive. Where a SMILES comes first, the peptide text is derived from it.

Legend:
[1] = Confirmatory screen GU Rhodamine qHTS for Zika virus inhibitors qHTS (AID 1347157); settings: purified enzyme assay, Rhodamine110 substrate fluorescence, 15 min; further: potency means the concentration at half of the fitted maximal effect; nearly all actives have a fitted effect of over 70% in size
How it was run: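 Percent inhibition came from the 15-min rise in Rhodamine110 fluorescence (1.5 microM substrate, ~15% conversion), normalized to no-inhibitor and no-enzyme wells and Hill-fitted. Unlinked protease, 25 nM, pH 8.0 Tris buffer; compounds up to 114 microM, 15-min preincubation.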

[2] = system: Zika virus NS2B-NS3 protease (unlinked complex); test: Primary screen GU Rhodamine qHTS for Zika virus inhibitors: Unlinked NS2B-NS3 protease assay (AID 1347159); further: nearly all actives have a fitted effect of over 60% in size; further: potency means the concentration at half of the fitted maximal effect
How it was run: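 In dose–response format, inhibition of unlinked protease (25 nM) was measured with 1.5 microM bis-peptide Rhodamine110 substrate. Aprotinin served as the intraplate control.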

[3] = system: Zika virus NS2B-NS3 protease (linked construct); test: Primary screen NINDS Rhodamine qHTS for Zika virus inhibitors (AID 1347160); further: nearly all actives have a fitted effect of over 55% in size; further: potency means the concentration at half of the fitted maximal effect
How it was run: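 Each compound, titrated, sat 15 min with 25 nM linked protease before 1.5 microM Rhodamine110 substrate went in. Fluorescence gain over the next 15 min, in pH 8.0 Tris with Tween 20, gave Hill-fitted curves.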

[4] = Confirmatory screen NINDS Rhodamine qHTS for Zika virus inhibitors (AID 1347161); settings: purified enzyme assay, Rhodamine110 substrate fluorescence, 15 min; further: potency means the concentration at half of the fitted maximal effect; nearly all actives have a fitted effect of over 60% in size
How it was run: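 Enzyme (25 nM, linked NS2B-NS3) was preincubated 15 min with compound in 10 mM Tris-HCl pH 8.0, 0.01% Tween 20. Rhodamine110 substrate (1.5 microM) was then added and fluorescence read at start and after 15 min.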

[5] = Tertiary RLuc qRT-PCR qHTS assay for Zika virus inhibitors (AID 1347169); further: nearly all actives have a fitted effect of over 55% in size; further: potency means the concentration at half of the fitted maximal effect; on activity change, negative = inhibition: top concentration of the series differs between compounds
How it was run: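 Vero, 1,000 cells/well, o/n 37 C; cpd pinned in DMSO; ZIKV-RLuc Cambodian, MOI 1-2, 48-72 h 37 C; live-cell RLuc substrate, lum read at 1-1.5 h.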

[6] = system: Zika virus NS2B-NS3 protease (linked construct); test: Confirmatory screen NINDS AMC qHTS for Zika virus inhibitors (AID 1347152); further: potency means the concentration at half of the fitted maximal effect; nearly all actives have a fitted effect of over 70% in size
How it was run: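 Enzyme (1 nM, linked construct) was preincubated with compound for 15 minutes at room temperature in 10 mM Tris-HCl pH 8.0 with 0.01% Tween 20. Bz-Nle-Lys-Arg-Arg-AMC was then added to 10 microM, and AMC fluorescence was recorded immediately and after 15 minutes.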

[7] = system: Zika virus NS2B-NS3 protease (linked construct); test: 384 well plate NINDS Rhodamine confirmatory qHTS for Zika virus inhibitors (AID 1347164);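 further: fluorescence from protease cleavage of Ac-LKRR-rhodamine 110 substrate; nearly all actives have a fitted effect of over 65% in size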; further: potency means the concentration at half of the fitted maximal effect; on activity change, negative = inhibition: top concentration of the series differs between compounds
How it was run: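 Enzyme (final 5/30/60 nM) + cpd (DMSO), ~15 min; add Ac-LKRR-Rd 10 microM final; 25 min RT, dark; FI ex 485/em 538; normalized to no-enzyme, no-inhibitor ctrls; aprotinin intraplate ctrl.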

[8] = Vero cells viability qHTS for Zika virus inhibitors (AID 1347167)
How it was run: (§1)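 Luminescent ATP readout (CellTiter Glo) after 30 min at 37 degrees C gives viability; cells in DMEM + 4% FBS were treated 24 to 48 hours with compound, following overnight attachment.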

[9] = HepG2 cells viability qHTS for Zika virus inhibitors (AID 1347168)
How it was run: as §1

[10] = system: Zika virus NS2B-NS3 protease; test: Primary screen GU AMC qHTS for Zika virus inhibitors (AID 1347154); further: nearly all actives have a fitted effect of over 70% in size
How it was run: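 Fluorogenic AMC-substrate cleavage by noncovalent NS2B-NS3 protease complex (25 nM, pH 8.0 Tris buffer with Tween 20) followed for 15 minutes at room temperature (~20% conversion). Percent inhibition from ex340/em450 signal change, fitted by 4-parameter Hill equation.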

[11] = system: Zika virus NS2B-NS3 protease (unlinked complex); test: Confirmatory screen GU AMC qHTS for Zika virus inhibitors (AID 1347153); settings: Recombinant NS2B-NS3 protease, AMC substrate fluorescence;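 further: enzyme at 25 nM with substrate at 10 µM below its Km of 18.3 µM; potency means the concentration at half of the fitted maximal effect; nearly all actives have a fitted effect of over 70% in size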
How it was run: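 Unlinked NS2B-NS3 complex (25 nM) in 10 mM Tris-HCl pH 8.0, 0.01% Tween 20 preincubated 15 min with compound, then 10 microM Bz-Nle-KRR-AMC (Km 18.3 µM). Fluorescence change over 15 min, normalized, Hill-fitted.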

[12] = ZIKV-mCherry secondary qHTS for Zika virus inhibitors (AID 1347158); further: top concentration of the series differs between compounds
How it was run: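 This orthogonal imaging screen measured ZIKV-mCherry infection of Vero cells exposed to compound, MOI 1, 48-72 h. Percent infection came from segmented nuclei scored mCherry-positive above 3 SD of negative controls.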

[13] = system: Zika virus NS2B-NS3 protease (linked); test: 384 well plate NINDS AMC confirmatory qHTS for Zika virus inhibitors (AID 1347163); further: nearly all actives have a fitted effect of over 50% in size; further: potency means the concentration at half of the fitted maximal effect;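 on activity change, negative = inhibition: linked protease at 5 30 or 60 nM final depending on run; fluorescence of AMC released from Ac-VKTGKR-AMC peptide cleaved by the protease; top concentration of the series differs between compounds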
How it was run: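 Enzyme (5, 30 or 60 nM final) first met test compounds for ~15 min. The AMC-tagged peptide Ac-VKTGKR-AMC followed at 30 microM. Fluorescence was then recorded at 25 min and scaled against no-enzyme and no-inhibitor wells.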

CC1C/C=C/C=C\CCCCC(O)C/C=C/C(=O)O1 (stereo not drawn)
Potency [1]: 44.1 µM (active)
Potency [2]: 17.8 µM (active)
Potency [3]: inactive
Potency [4]: 49.4 µM (active)
Potency [5]: inactive

CCCCS(=O)(=O)Nc1ncnc(OCCOc2ncc(Br)cn2)c1-c1ccc(Br)cc1
Potency [1]: 22.1 µM (active)
Potency [2]: inactive
Potency [4]: 35 µM (active)
Potency [5]: inactive

C[C@@H]1CC[C@]2(C)C(C[C@@H](O)[C@H](O)[C@]23CO3)[C@@]1(C)CCc1ccoc1 (stereo partly drawn)
Potency [2]: inactive

CCOc1ccc(-c2ccc(Cn3c(CC(C)(C)C(=O)O)c(SC(C)(C)C)c4cc(OCc5ccc(C)cn5)ccc43)cc2)cn1
Potency [6]: 7.84 µM (active)
Potency [1]: 1.75 µM (active)
Potency [2]: 2.51 µM (active) and 2.82 µM (active)
Potency [3]: 3.16 µM (active)
Potency [4]: 2.21 µM (active)
Potency [7]: inactive
outcome [8]: inactive
outcome [9]: inactive
Potency [5]: 5.23 µM (active)

C=C1CC23CCC4[C@@](C)(CCC[C@@]4(C)C(=O)O)C2CCC1C3 (stereo partly drawn)
Potency [1]: 39.3 µM (active)
Potency [2]: 20 µM (active)
Potency [3]: inactive
Potency [4]: 44.1 µM (active)
Potency [5]: inactive

CCOC(=O)C1=CC2(CC)CCCN3CCc4c(n1c1ccccc41)C32 (stereo not drawn)
outcome [10]: inactive

COC(=O)CC1(O)C(=O)Nc2ccccc21 (stereo not drawn)
Potency [2]: inactive

COC(=O)C1=C(C)NC(C)=C(C(=O)OCCCN2CCC(c3ccccc3)(c3ccccc3)CC2)[C@H]1c1cccc([N+](=O)[O-])c1
outcome [10]: inactive

CCCC(=O)Nc1ncnc2c1ncn2[C@@H]1O[C@@H]2COP(=O)(O)O[C@H]2[C@H]1OC(=O)CCC
outcome [10]: inactive

CC1=C(/C=C/C(C)=C/C=C/C(C)=C/CO)C(C)(C)CCC1
outcome [10]: inactive

CC(=O)c1c(C)cc(O)cc1O[C@@H]1O[C@H](CO)[C@@H](O)[C@H](O)[C@H]1O
Potency [1]: 30.6 µM (active)
Potency [2]: inactive
Potency [5]: inactive

O=C(O)c1cnn(-c2nc3cc(OC(F)(F)F)c(Cl)cc3[nH]2)c1
Potency [6]: 40.3 µM (active)
Potency [11]: 32 µM (active)
Potency [1]: 12.7 µM (active)
outcome [12]: inactive
Potency [2]: 5.01 µM (active)
Potency [3]: 2 µM (active)
Potency [4]: 5.69 µM (active)
Potency [7]: 0.794 µM (active)
outcome [8]: inactive
outcome [9]: inactive

CCOc1c2c(c(OCC)c3ccccc13)C(=O)N(c1ccc(CC(=O)NS(=O)(=O)c3ccccc3)cc1)C2
Potency [6]: 44.1 µM (active)
Potency [11]: 44.1 µM (active)
Potency [1]: 4.94 µM (active)
Potency [2]: 3.98 µM (active)
Potency [3]: 8.91 µM (active)
Potency [4]: 4.41 µM (active)
Potency [13]: inactive
Potency [7]: inactive
outcome [8]: inactive
outcome [9]: inactive

CC(C)C(=O)c1cn(CC(=O)COc2ccc(Oc3ccccc3)cc2)c2ccc(C(=O)O)cc12
Potency [6]: 44.1 µM (active)
Potency [11]: 44.1 µM (active)
Potency [1]: 8.79 µM (active)
outcome [12]: inactive
Potency [2]: 8.91 µM (active)
Potency [3]: 8.91 µM (active)
Potency [4]: 5.55 µM (active)
Potency [13]: 44.7 µM (active)
Potency [7]: inactive
outcome [8]: inactive
outcome [9]: inactive
Potency [5]: 18.6 µM (active)

CC1(C)CCC(C)(C)c2cc3c(cc21)Sc1ccccc1N=C3c1ccc(C(=O)O)cc1
Potency [6]: 7.84 µM (active)
Potency [1]: 1.56 µM (active)
Potency [3]: 2.24 µM (active)
Potency [4]: 1.75 µM (active)
Potency [13]: 8.91 µM (active)
Potency [7]: 4.47 µM (active)
outcome [8]: inactive
outcome [9]: inactive

CC1(C)OC(=O)C(OCC2CC2)=C1c1ccc(S(C)(=O)=O)cc1
Potency [2]: inactive
Potency [3]: inactive

C[C@@H]1CCC2C(C)(C)[C@H](O)CC[C@]2(C)[C@@]12Cc1c(O)cc3c(c1O2)CN(CCO)C3=O (stereo partly drawn)
Potency [2]: inactive
Potency [3]: inactive

Cc1ncc([N+](=O)[O-])n1CC(O)CN1CCOCC1 (stereo not drawn)
Potency [2]: inactive
Potency [3]: inactive

CO/N=C(/C(=O)N[C@@H]1C(=O)N2C(C(=O)O)=C(CSC(=O)c3ccco3)CS[C@H]12)c1csc(N)n1
Potency [2]: 35.5 µM (active)
Potency [3]: 25.1 µM (active)

CC(=O)OCC1=C[C@H](O)[C@@H]2C(C(=O)O)=CO[C@@H](O[C@@H]3O[C@H](CO)[C@@H](O)[C@H](O)[C@H]3O)[C@H]12
Potency [2]: inactive
Potency [3]: inactive

Cn1c(=O)cc(N2CCCC(N)C2)n(Cc2ccccc2C#N)c1=O (stereo not drawn)
Potency [2]: inactive
Potency [3]: inactive

CCCCNC(=O)[C@@H]1Cc2ccccc2N1C(=O)[C@@H](N)CC
Potency [2]: inactive
Potency [3]: inactive

COc1cc(C2OCC3C(c4ccc(OC5OC(CO)C(O)C(O)C5O)c(OC)c4)OCC23)ccc1O (stereo not drawn)
Potency [2]: inactive
Potency [3]: inactive

C[C@@H](O)[C@H](N)C(=O)N1CCC[C@H]1C(=O)N1CCC[C@H]1C(=O)N[C@H](C(N)=O)[C@@H](C)O (H-TPPT-NH2)
activity change, negative = inhibition [2]: -7.3% [at 19.1 µM]
activity change, negative = inhibition [3]: 20.4% [at 10.7 µM]

C=C1CC2C3(C)C(OC(C)=O)CC(=O)OC(C)(C)C3C(O)C(OC(C)=O)C2(C)C2C(=O)OC(C)C(=O)C12C (stereo not drawn)
Potency [2]: inactive
Potency [3]: inactive

CC1(CO)CC[C@]2(C(=O)O[C@@H]3O[C@H](CO)[C@@H](O)[C@H](O)[C@H]3O)CC[C@]3(C)C(=CCC4[C@@]5(C)CC[C@H](O[C@@H]6O[C@H](C(=O)O)[C@@H](O)[C@H](O)[C@H]6O)C(C)(C)C5CC[C@]43C)C2C1 (stereo partly drawn)
Potency [2]: inactive
Potency [3]: inactive

CC1(CCC(=O)O)C(=O)C=CC23CC4CC(OC4(C)C2O)C13 (stereo not drawn)
Potency [2]: inactive
Potency [3]: inactive

CCOC(=O)N1CCC(NCCNC(=O)c2ccccc2C)CC1
Potency [2]: inactive
Potency [3]: inactive
